For 38 molecules, growth inhibition results are on record in the supplement of paper PMC5641865, “A screen for kinase inhibitors identifies antimicrobial imidazopyridine aminofurazans as specific inhibitors of the Listeria monocytogenes PASTA kinase PrkA” (The Journal of Biological Chemistry, 2017).

Each structure is given as a SMILES string. ± gives the standard deviation of the averaged measurements.
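Further: End-point A600 read in BHI broth at 37 °C with 2% DMSO, inhibition computed as (1 − OD with compound plus ceftriaxone ÷ OD with ceftriaxone only) × 100.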

The subject of this assay is Listeria monocytogenes 10403S. The assay can be described thus: growth inhibition relative to ceftriaxone-alone control; higher = stronger potentiation of ceftriaxone growth inhibition. The settings on record: 10 µM; ceftriaxone 1 ug/ml; 12 h.
Consider `COc1cc2ncnc(Nc3ccc(F)c(Cl)c3)c2cc1OCCCN1CCOCC1` [Gefitinib (Iressa)], for which the growth inhibition is 31 ± 21%.

With `COc1ccccc1-c1cc(/C=C2\C(=O)Nc3ncc(Br)cc32)cc(Br)c1O`, the growth inhibition is -8.54 ± 8.1%.

In the case of `CNC(=O)c1cc(COc2nnc(Nc3ccc(Cl)cc3)c3ccoc23)ccn1` [Telatinib (BAY 57-9352)], the growth inhibition came to 22.8 ± 32%.

With `Cc1nnc(-c2ccc(C)c(-c3ccc(C(=O)Nc4cccc(C#N)c4)cc3)c2)o1`, the growth inhibition is 6.6 ± 12%.

For `CCCN(CCS(C)(=O)=O)Cc1ccc(-c2ccc3ncnc(Nc4ccc(OCc5cccc(F)c5)c(Cl)c4)c3c2)o1`, the growth inhibition is -7.09 ± 4.2%.

For the molecule `CC1=C(C(=O)Nc2ccc3[nH]ncc3c2)C(c2ccc(F)cc2)N=C(c2ccc(C(F)(F)F)nc2)N1` (stereo not drawn), the growth inhibition amounted to 4.07 ± 7.3%.

For `Cc1ccc2c(-c3ccnc(Nc4cccc(C(F)(F)F)c4)n3)c(-c3ccccc3)nn2n1`, the growth inhibition was -3.53 ± 4.7%.

Turning to `O=C(NC[C@H](O)CO)c1ccncc1Nc1ccc(I)cc1F`, the growth inhibition amounted to 1.43 ± 12%.

As for `O=C1NC(=O)/C(=C\c2ccc3nccnc3c2)S1`, the growth inhibition came to 13.5 ± 10%.

For the molecule `COc1ccc(C2=C(N3CCc4ccccc43)C(=O)NC2=O)cc1`, the growth inhibition is -2.53 ± 0.37%.

For `CS(=O)(=O)Nc1ccc(-c2cc(-c3ccccc3)cc(C(N)=O)c2N)cc1`, the growth inhibition was found to be 29.1 ± 20%.

In the case of `Cc1cnc(Nc2ccc(OCCN3CCCC3)cc2)nc1Nc1cccc(S(=O)(=O)NC(C)(C)C)c1`, the growth inhibition was determined as 39 ± 15%.

As for `FC(F)(F)c1ccc(-c2nn3ncccc3c2-c2ccnc(Nc3ccc4c(c3)OCCO4)n2)cc1`, the growth inhibition was -7.04 ± 3.3%.

In the case of `COc1cc2ncnc(Nc3ccc(F)c(Cl)c3)c2cc1NC(=O)/C=C/CN1CCCCC1`, the growth inhibition was determined as 60 ± 55%.

`NS(=O)(=O)c1ccc(N/N=C2\C(=O)Nc3ccc(C(=O)NCCc4c[nH]cn4)cc32)cc1`: the growth inhibition was 14.1 ± 4.2%.

On to `CN(C)CCCn1c(-c2nonc2N)nc2cnccc21`, for which the growth inhibition was -5.31 ± 2.5%.

As for `NC(=O)c1cccc(Nc2nccc(Nc3cccc4[nH]ncc34)n2)c1`, the growth inhibition was 0.727 ± 1.3%.

Take `NC(=O)c1sc(-n2cnc3ccccc32)cc1OCc1ccccc1Br`: the growth inhibition is -4.4 ± 0.65%.

Turning to `CCOc1cc2ncc(C#N)c(Nc3ccc(OCc4ccccn4)c(Cl)c3)c2cc1NC(=O)/C=C/CN(C)C` [Neratinib (HKI-272)], the growth inhibition was 12.3 ± 9.7%.

As to `CC(=O)Nc1cccc(C#Cc2cncnc2Nc2ccc(OCc3cccc(F)c3)c(Cl)c2)c1`, the growth inhibition was -15 ± 2.5%.

For the molecule `Cc1c2ccc(N(C)c3ccnc(Nc4cccc(S(N)(=O)=O)c4)n3)cc2nn1C`, the growth inhibition amounted to 2.52 ± 4.2%.

As for `FC(F)(F)c1ccc(/C=C/c2nc(COc3ccc(CCCCn4ccnn4)cc3)co2)cc1` [Mubritinib (TAK 165)], the growth inhibition was 16.1 ± 6.1%.

In the case of `O=S(=O)(CCOCc1ccc(-c2ccc3ncnc(Nc4ccc(OCc5cccc(F)c5)c(Cl)c4)c3c2)o1)c1ccccc1`, the growth inhibition is -11.6 ± 11%.

As for `COc1cc2ncn(-c3cc(OCc4ccccc4S(C)(=O)=O)c(C#N)s3)c2cc1OC`, the growth inhibition came to 12.7 ± 3%.

In the case of `C[C@@H]1CN(CC(=O)Nc2ccc3c(c2)Cc2cccc(-c4cc(=O)cc(N5CCOCC5)o4)c2S3)C[C@H](C)O1`, the growth inhibition stood at 27.5 ± 4.1%.

Take `CS(=O)(=O)Nc1ccc(N/C=C2\C(=O)Nc3ccccc32)cc1`: the growth inhibition was -14.6 ± 19%.

Take `C=CC(=O)Nc1cccc(Oc2nc(Nc3ccc(N4CCN(C)CC4)cc3OC)ncc2Cl)c1`: the growth inhibition is -1.74 ± 9.7%.

Take `CCn1c(-c2nonc2N)nc2c(C#CC(C)(C)O)nc(OCCNC)cc21`: the growth inhibition came out at 41.3 ± 18%.

In the case of `O=C(O)[C@]1(Cc2cccc(Nc3nccs3)n2)CC[C@@H](Oc2cccc(Cl)c2F)CC1`, the growth inhibition worked out at 89.4 ± 3%.

Regarding `CC(C)(O)CC(=O)NCCn1ccc2ncnc(Nc3ccc(Oc4cccc(C(F)(F)F)c4)c(Cl)c3)c21`, the growth inhibition worked out at 98.62 ± 0.75%.

Regarding `COc1cc(C=NNc2ncnc3c2cnn3Cc2ccccc2)ccc1O`, the growth inhibition is -10.8 ± 3.7%.

On to `Cc1cnc(Nc2ccc(N3CCN(C)CC3)cc2)nc1Nc1cccc(S(=O)(=O)NC(C)(C)C)c1`, for which the growth inhibition is 42.3 ± 24%.

Consider `Cc1nnc(-c2ccc(C)c(-c3ccc(C(=O)NCc4ccc(Cl)cc4)cc3)c2)o1`, for which the growth inhibition was -4.74 ± 3.3%.

For `Cc1cccc2c1NC(=O)/C2=N\Nc1ccc(S(N)(=O)=O)cc1`, the growth inhibition is -10.2 ± 7.5%.

Turning to `Cc1c(NC(=O)OC[C@@H]2COCCN2)cn2ncnc(Nc3ccc4c(cnn4Cc4cccc(F)c4)c3)c12`, the growth inhibition worked out at 44.1 ± 20%.

As to `COc1cc(CCc2cc(NC(=O)c3ccc(N4CC(C)NC(C)C4)cc3)n[nH]2)cc(OC)c1` (stereo not drawn), the growth inhibition amounted to 38.3 ± 21%.

Turning to `CN(C)Cc1cccc(N/C(=C2\C(=O)Nc3cc(C(N)=O)ccc32)c2ccccc2)c1`, the growth inhibition came to 8.63 ± 3.3%.

For `Cc1ccc(-n2nc(C(C)(C)C)cc2NC(=O)Nc2ccc(OCCN3CCOCC3)c3ccccc23)cc1` [BIRB 796 (Doramapimod)], the growth inhibition came out at 10.5 ± 14%.
